Screening results from PubChem.
HEK293 cAMP cs: counter-screen for TSHR agonists: cAMP increase in parental HEK293 | parental HEK293 CNG cAMP sensor, membrane potential fluorescence | Potency, µM (titrated, usually from 57.1 µM), without a hit: at the highest dose activation, most hits filed as activators | hit rate 2.5% among 73,000 | AID 938; note: % of control where 0% means no effect; nearly all actives have a fitted effect of over 55% in size
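Parental HEK 293 cells stably expressing a modified CNG channel (no TSHR) report cAMP rise as membrane depolarization. Membrane potential dye with 100 uM RO 20-1724 was loaded for 60 min at room temperature, then compound added for 30 min; fluorescence read at 590 nm.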
Luciferase inh: inhibitors of firefly luciferase; P08659; purified firefly luciferase, luminescence, 8 min; Potency, µM (top dose mostly 57.1 µM), without a hit: top-dose activity change, negative = inhibition, usual class: inhibitors; hit rate 2.2% among 72,000; note: % is set by controls: 0 for no effect and ±100 for the full control effect; nearly all actives have a fitted effect of over 40% in size
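Substrate buffer containing 10 uM ATP (pH 7.2 imidazole, Mg2+, KCl, detergent, BSA) is dispensed, compound pinned in, then luciferase/luciferin detector mix added. After 8 min at ambient temperature, light output is measured.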
ERK AVP block: blocks ERK signaling stimulated by vasopressin; HEK293-V1b, vasopressin-stimulated pERK AlphaScreen; Potency, µM (titrated, usually from 57.5 µM), for the others: top-dose activity, negative = inhibition, hits mostly inhibitors; hit rate 0.99% among 72,000; AID 995; note: % is set by controls: 0 for no effect and ±100 for the full control effect; nearly all actives have a fitted effect of over 55% in size
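Phosphorylated ERK1/2 detected via AlphaScreen bead proximity in lysates of V1b-expressing HEK293 cells given 25 nM vasopressin for 5 min after 30 min compound exposure (37 °C). AC50 from Hill equation; basal DMSO 0%, vasopressin 100%.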
TSHR agonist: TSH receptor (human) agonism. HEK293-CNG-TSHR cells (CNG channel as cAMP sensor), membrane potential dye, cAMP. P16473. Potency, µM (series often up to 57.1 µM), inactives show top-dose activation, actives largely listed as activators. AID 926. hit rate 0.48% among 73,000; active = well fitted activation curve with a large enough effect in the main read-out, with a control signal flat, not every such curve was filed as active; inconclusive = small, poorly fitted or top-dose-only effect, or a change in a side signal; inactive = no such curve, though single readings can be large or run the other way; % of control where 0% means no effect;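 note: the control signal comes from parental cells without the receptor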
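HEK 293 cells stably expressing TSHR and a cAMP-gated CNG channel; parental CNG-only cells as counterscreen. Cells preloaded 60 min with membrane potential dye plus 100 uM RO 20-1724, then compound 30 min; fluorescence read at 590 nm.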
GBA activity: modulators of human glucocerebrosidase; P04062; purified enzyme, resorufin glucoside fluorescence (screen aimed at inhibitors), 20 min; Potency, µM; hit rate 1.1% among 48,000; AID 360; in the data active = potency below about 15 µM; inconclusive = mostly about 16 µM to 33 µM;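 note: the screen sought inhibitors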
Target sequence (P04062 whole entry, looked up): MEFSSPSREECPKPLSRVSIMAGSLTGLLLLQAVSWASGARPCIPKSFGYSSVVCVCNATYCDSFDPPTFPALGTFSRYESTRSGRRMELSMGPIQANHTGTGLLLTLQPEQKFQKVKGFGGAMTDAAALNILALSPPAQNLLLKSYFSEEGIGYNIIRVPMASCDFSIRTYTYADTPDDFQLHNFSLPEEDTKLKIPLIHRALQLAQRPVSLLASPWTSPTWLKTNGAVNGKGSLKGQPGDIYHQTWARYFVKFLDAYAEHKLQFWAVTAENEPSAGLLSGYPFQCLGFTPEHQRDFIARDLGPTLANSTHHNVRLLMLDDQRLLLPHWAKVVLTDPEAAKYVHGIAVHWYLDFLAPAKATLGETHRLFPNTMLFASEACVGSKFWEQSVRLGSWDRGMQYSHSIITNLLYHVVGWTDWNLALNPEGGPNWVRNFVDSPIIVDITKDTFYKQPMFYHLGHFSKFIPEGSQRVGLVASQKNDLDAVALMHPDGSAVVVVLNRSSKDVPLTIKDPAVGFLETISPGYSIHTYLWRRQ
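Normal human glucocerebrosidase (0.2 nM final) was assayed with resorufin β-D-glucopyranoside (30 uM final) in 50mM citric acid/KH2PO4, 10mM sodium taurocholate, 0.01% tween-20, pH 5.9. Compounds were titrated; fluorescence (Ex 548, Em 600) read after 20 min at RT.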
Bst PK mod: pyruvate kinase (B. stearothermophilus) modulation; Potency, µM; hit rate 1.2% among 51,000; purified pyruvate kinase, luminescence ATP production; ribose 5-phosphate activator present at AC10; in the data active = potency below about 11 µM; inconclusive = mostly about 12 µM to 25 µM;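 the screen sought inhibitors and activators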;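 note: scaled between full activation by ribose 5 phosphate and full inhibition by luteolin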
The depositor's hits bear a star; i = inactive; ? = inconclusive; · = no result given; [ ] = dose if it differs, or a comment. Rows were chosen to be rich in hits. Some 6.1% of all compounds tested hit in one or more screens of this group. Unless noted, calls come from the whole dose curve; as a rule, active = well fitted curve in the direction sought with a large enough effect; inconclusive = small, poorly fitted or top-dose-only effect, or another doubt; inactive = no such curve, though single readings can be large; an effect the other way counts as inactive or inconclusive. Potency is the fitted concentration of half-maximal effect.

SMILES	HEK293 cAMP cs	Luciferase inh	ERK AVP block	TSHR agonist	GBA activity	Bst PK mod
Cn1cc(Cl)c(C(=O)N(Cc2ccccc2)c2ccccn2)n1	7%	-1%	-17%	8%	·	·
CCSc1nncn1/N=C/c1ccc(OC)c(OC)c1	2%[11.4 µM]	-19%	-29%	20%	·	·
Nc1nc2c(ncn2C2OC(CO)CC2O)c(=O)[nH]1 (stereo not given)	·	·	8%	·	·	·
COc1ccc(OC[C@@H](CO)OC)cc1	?	2%[11.4 µM]	18%[11.5 µM]	?	·	·
CCc1ccc(C2CC(c3ccccc3)Nc3nc(N)nn32)cc1 (stereo not given)	0%	-1%	2%	-4%	·	·
COc1ccccc1C(=O)Nc1ccc2c(c1)OCCO2	?	16µM*	-4%	?	>77	i
O=C(Nc1ccc2c(c1)OCO2)c1nn(-c2ccccc2)c(=O)c2ccccc12	25µM*	-2%	-3%	?	>77	>57
CCN1CCN(c2c(Cl)cccc2NC(=O)c2ccco2)CC1	2%	2%	-17%	8%	>77	>57
Cc1cccc(Nc2nc(N)nc(CN3CCN(c4ccc(F)cc4)CC3)n2)c1	1%	4%	-16%	-5%	3.3*	>57
O=C(Cc1cccs1)Nc1nc(-c2ccccc2)cs1	29%	-11%	10µM*	22%	>77	·
CCN(CC)c1ccc(NC(=O)c2ccc(Br)o2)c(C)c1	17%	1%	25µM*	13%	>77	>57
CC(C)(C)OC(=O)N[C@@H](Cc1ccccc1)c1nnc(S(=O)(=O)Cc2cccc(F)c2)o1	16%	-29%	45%	2%	15*	>57
CCn1nnc(NC(=O)c2ccc(-c3ccc(Cl)cc3)o2)n1	18%	-18%	15%	-2%[11.4 µM]	?	6.5*
CC12C=C(/C=C/C=C/c3ccco3)C(C)(C1)C(/C=C/c1ccco1)CC2=O (stereo not given)	-1%[11.4 µM]	·	30%[11.5 µM]	-12%[11.4 µM]	·	·
O=C(c1cnccn1)N1CCC[C@@]2(CCN(Cc3nccs3)C2)C1	4%	0%[11.4 µM]	1%	-2%	·	·
COC(=O)C1=C(C)NC(C)=C(C(=O)OC)C1C1CC=CCC1 (stereo not given)	21%	·	·	20µM*	·	·
NCCSCc1ccccc1Cl	8%[11.4 µM]	0%[11.4 µM]	9%[11.5 µM]	-5%[11.4 µM]	·	·
Cc1ccc(C)c2[nH]c(=O)c(CN(Cc3ccco3)C(=O)Nc3ccccc3)cc12	20µM*	-3%	?	?	>77	>57
CN(C)c1ncc2nc(-c3cc(F)cc(F)c3)c(=O)n(C3CC3)c2n1	-12%	1%[11.4 µM]	10%	-8%	·	·
Cn1c(C(=O)N2CCCC(C(=O)NCc3cccs3)C2)cc2sccc21 (stereo not given)	4%	-2%	?	25µM*	·	>57
O=S(=O)(c1ccccc1)N1CCC2(CCCN(Cc3nccs3)C2)CC1	2%	-1%[11.4 µM]	-1%	-1%	·	·
CCCn1c(-c2ccc(F)cc2)nc2c(NCCCN(C)C)nc(C)nc21	25µM*	·	0%	?	·	·
CC(C)CO/N=C1/C[C@@H](O)[C@@H](O)[C@@H]2[C@@H]3C(=O)N(C(C)(C)C)C(=O)[C@H]3CC[C@@H]12	4%[11.4 µM]	-1%[11.4 µM]	3%[11.5 µM]	-7%[11.4 µM]	·	·
Cc1c(C(N)=O)sc(N)c1C(=O)OC(C)C	28%	0%	-13%	-8%	·	·
CC(Cc1ccccc1)C(=O)NCCc1c[nH]c2ccccc12 (stereo not given)	13µM*	·	?	?	·	·
Cn1c(=O)c2nc(-c3ccccc3)oc2c2ccccc21	?	-3%	-2%	?	>77	0.43*
O=C(Nc1ccc(Cl)cn1)c1cc2ccccc2o1	?	7.9µM*	-17%	?	i	?
CC(=O)c1ccc2c3c(ccc(O)c13)CC2	-6%[11.4 µM]	-2%	32µM*	-19%[11.4 µM]	·	·
O=C(O)[C@@H]1CS[C@@]2(CCCN(Cc3ccccc3)C2)N1	-4%[11.4 µM]	3%[11.4 µM]	9%[11.5 µM]	0%[11.4 µM]	·	·
CCOC(=O)N1CCN(C(=O)c2cc(-c3ccc(OCC)cc3)nc3ccccc23)CC1	17%	0.79µM*	?	18%	>77	1.1*
